Source: PubChem BioAssay (NCI)
Values joined by “and” are separate entries in the source; they are usually repeats but may differ in a detail not shown here. Identical values can stand only once. Compounds without any hit were thinned out: in the full panel of roughly 83,000, 20% have a hit.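 How to read the values: 0–100, growth inhibition (40 = 60% inhibited); 0, no net growth; -100 to 0, cell death (-40 = 40% of starting cells died; -100 = all dead).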 Active and inactive are the calls of the source.

Test system: NCI/ADR-RES ovarian
Assay: NCI-60 one-dose screen, 48 h (100 = growth as untreated, 0 = no growth, -100 = all killed)
Conditions: 10 µM
Experimental: Growth inhibition of the NCI/ADR-RES human […] tumor cell line is measured as a screen for anti-cancer activity. Cells are grown in 96 well plates and exposed to the test compound for 48 hours. Compounds are tested at a single concentration, which is 10^-5 M for most compounds. The reported endpoint is percent growth (GI% or GIPRCNT), where numbers from 0 - 100% represent growth inhibition, and numbers from -100% - 0 represent cell death. For example, a value of 40 represents 60% growth inhibition. A value of 0 means no net growth occurred over the course of the experiment. A value of -40 indicates 40% of cells at the beginning of the experiment died by the end of the experiment. A value of -100 means all cells are dead at the end of the experiment.
NCI-60 Human Tumor Cell Lines Screen was performed using the standard one-dose NCI protocol, which is described in more detail at https://dtp.cancer.gov/discovery_development/nci-60/default.htm.
Compounds with GIPRCNT values below 10 were considered active. Activity score was based on GIPRCNT using the following formula: […]
Score is 0 for GIPRCNT values of 100 or above, 50 for GIPRCNT values of 0, and 100 for GIPRCNT values of -100.

SMILES | growth
O=C(O)c1c(Cl)c(Cl)c(Cl)c(Cl)c1-c1c2cc(I)c(=O)c(I)c-2oc2c(I)c(O)c(I)cc12 | 103% (inactive) and 98% (inactive) and 109% (inactive)

Same assay, conditions: 10 µM unless noted

SMILES | growth
CCCCCCCCCCCCCCCCCCOP(=O)([O-])OC1CC[N+](C)(C)CC1 | 73.5% (inactive) and 54.9% (inactive)
O=C(Nc1ccc(F)cc1)ON=C1CCCCC1 | 105% [100 µM] (inactive)
O=C(/C=C/c1cccc(Cl)c1)c1ccccc1 | 105% (inactive) and 88.8% (inactive)
Cn1c2ccccc2c2nnc(N/N=C/c3ccccn3)nc21 | 6.51% (active)
O=[N+]([O-])c1ccc2c(N=Nc3ccc4ccccc4c3O)c(O)cc(S(=O)(=O)O)c2c1 | 86.1% (inactive)
O=C1C2=C(Nc3cc([N+](=O)[O-])ccc3N2)OC1c1c2ccccc2cc2ccccc12 (stereo not given) | 38.3% (inactive)
CCC(c1cccc(O)c1)C(CC)c1cccc(O)c1 (stereo not given) | 72.1% (inactive)
CC(C)c1ccc2nc3ccc(C(=O)NCCN4CCN(c5ccccc5)CC4)cn3c(=O)c2c1 | 32.2% (inactive)
N[C@H](C(=O)O)[C@@H]1CC(Cl)=NO1 | 28.4% [20 µM] (inactive)
NC(=O)/C=C/C(=O)c1c(Cl)cccc1Cl | -59.4% (active)
CNc1ccc2c(c1)c1ccccc1n2C | 102% (inactive)
CCOC(=O)c1c(C)[nH]c(CO)c1C | 105% (inactive)
CN1c2ccccc2C(C)(C)C12C=Cc1cc(O)ccc1O2 (stereo not given) | 26.4% (inactive)
CCOC(=O)/C(=C\c1ccc(-c2ccccc2)cc1)C(C)=O | 103% (inactive)
C=C(Cl)C(=NC(C)(C)C)Nc1ccccc1C | 107% (inactive)
CCN1/C(=C\c2cc[n+](CC)c3ccccc23)C=Cc2ccccc21 | 86.9% (inactive)
CCN(CC)CCOc1ccc(-c2nc3cc(Cl)ccc3s2)cc1 | -26.1% (active)
N#CC1C(=O)SC2c3ccccc3C(=O)c3ccccc3C12 (stereo not given) | 104% (inactive)
CCCCCCCCCCCCCCCCOP(=O)([O-])OCC[N+](C)(C)C | 90% (inactive)

SMILES | growth
CC1SC(=S)N(c2ccc(Cl)cc2)C1=O (stereo not given) | 103% (inactive)
C[N+](C)=c1ccc2nc3c(cc(NCCCNc4cc5oc6cc(=[N+](C)C)ccc-6nc5c5ccccc45)c4ccccc43)oc-2c1 | 6.53% (active)
CCC(=O)Sc1ccccc1C(=O)Nc1ccc(Cl)cc1 | 52.6% (inactive)
COc1cc(/C=C/C(C)=O)ccc1O | 107% (inactive) and 100% (inactive)
N#CSCc1ccc(CSC#N)c(Cl)c1 | 77.9% (inactive)
Cc1cc(C(C)(CC(C)C)c2ccc(O)c(C)c2)ccc1O | 105% (inactive)
O=C1c2ccccc2C(=O)c2sc(Nc3cccc(Cl)c3)nc21 | -16.9% (active)
O=C(Nc1cccc(Br)c1)Oc1ccc(Cl)c2cccnc12 | 6.36% [100 µM] (active)
Cc1cc(N)c2ccccc2[n+]1CCCCCCCCCC[n+]1c(C)cc(N)c2ccccc21 | 66.2% (inactive) and 64.1% (inactive)
COc1ccccc1OC(=O)Oc1ccccc1OC | 114% (inactive) and 95.8% (inactive)
Cc1ccnc(NC(c2ccccc2)c2ccc3cccnc3c2O)c1 (stereo not given) | 22.4% (inactive)
O=C1OCc2cccc3cccc1c23 | 108% (inactive)
COC(=O)[C@@]12OC[C@]34[C@H]([C@@H](O)[C@@H]1O)[C@@]1(C)[C@H](O)C(=O)C=C(C)[C@@H]1C[C@H]3OC(=O)C(OC(C)=O)[C@@H]24 (stereo not given in full) | 16% (inactive)
Nc1nc(N)c2nc(CNc3ccc(C(=O)NC(CCC(=O)O)C(=O)O)cc3)cnc2n1 (stereo not given) | 25.8% (inactive) and 20.3% (inactive)
Cc1ccnc2c1ccc1c(C)ccnc12 | 1.41% (active)
COc1cc(NS(C)(=O)=O)ccc1Nc1c2ccccc2nc2ccccc12 | 70.2% [2.5 µM] (inactive)
O=C(CC1(O)C(=O)Nc2c(Cl)ccc(Cl)c21)c1ccc(Cl)cc1Cl (stereo not given) | 106% (inactive)
O=C(Nc1ccccc1)c1cc(Cl)ccc1O | 74.6% (inactive)
CCC(CC)COC(=O)c1ccc(O)c(O)c1 | 57.8% (inactive)

Same assay, conditions: 100 µM

SMILES | growth
O=C(O)c1c(Cl)c(Cl)c(Cl)c(Cl)c1-c1c2cc(I)c(=O)c(I)c-2oc2c(I)c(O)c(I)cc12 | 10.7% (inactive)
